The list is not random: actives were taken first. Their share in the collection is about 21%.
Pf growth 48h: Primary qHTS for delayed death inhibitors of the malarial parasite plastid, 48 hour incubation; P. falciparum luciferase growth in erythrocytes, 48 h; Potency, µM (top dose mostly 28.7 µM), for the others: top-dose activity change, negative = inhibition, actives largely listed as inhibitors; 310,000 compounds, 5.9% hits; note: potency is the fitted concentration of half-maximal effect; % is set by controls: 0 for no effect and ±100 for the full control effect
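Erythrocytes infected with P. falciparum carrying an integrated firefly luciferase reporter (2% hematocrit, 0.1% parasitemia final) were exposed to compounds in RPMI 1640 with 0.5% Albumax at 37 C, 5% CO2. Growth inhibition was scored as reduced luminescence.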
NS1 inh: qHTS Assay for Inhibitors of Influenza NS1 Protein Function; Potency, µM (series often up to 46.1 µM), inactives show at the top dose activity, positive = more growth; 270,000 compounds, 0.4% hits; AID 2326, 2010; calls by dose curve; note: potency is the fitted concentration of half-maximal effect; actives are rising curves; nearly all actives have a fitted effect of over 50% in size
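Recovery from NS1-induced slow growth read by OD600 in budding yeast switched to galactose assay medium (pH 6.0, -URA) at 1:100 dilution. Compound 23 nl per well; the matching strain lacking NS1 serves as control.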
Pf growth 96h: Primary qHTS for delayed death inhibitors of the malarial parasite plastid, 96 hour incubation. AID 504834, 2011. Potency, µM (highest dose often 28.7 µM), for inactives: at the top dose activity change, negative = inhibition, usual class: inhibitors. P. falciparum luciferase reporter growth, 96 h. 320,000 compounds, 6.9% hits; note: potency is the fitted concentration of half-maximal effect; % is set by controls: 0 for no effect and ±100 for the full control effect
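Erythrocytes infected with luciferase-expressing P. falciparum were dispensed at 2% hematocrit and 0.05% parasitemia (final), then incubated with compounds 96 hours at 37 C in 5% CO2. Luminescence after detection reagent addition reported growth.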
Cycloheximide cs: Cycloheximide Counterscreen for Small Molecule Inhibitors of Shiga Toxin; cell reporter, cycloheximide protein synthesis inhibition counterscreen; max response, %; 300,000 compounds, 12% hits; in the data active = max response mostly above about 13%, no sharp cut-off; inactive = mostly below about 14%; note: read at 38.3 µM for the half of the compounds with a filed dose; 0% is about no effect
Shiga toxin inh: A qHTS for Small Molecule Inhibitors of Shiga Toxin | Vero cells, Shiga toxin protein synthesis inhibition reporter | inhibition, % at 38.7 µM | 290,000 compounds, 9.2% hits | AID 2315, 2010; in the data active = inhibition mostly above about 28%, no sharp cut-off; inactive = mostly below about 43%; note: 0% is about no effect
Starred values were filed as active, the others as inactive. Unless noted, calls come from the whole dose curve; as a rule, active = well fitted inhibition curve with a large enough effect; inconclusive = small, poorly fitted or top-dose-only effect, or another doubt; inactive = no such curve, though single readings can be large or run the other way.

Results for O=C(c1ccc(Br)cc1)C(CN1CCOCC1)c1ccccc1 (centres undefined) ?
Pf growth 48h: -0.2%; NS1 inh: -124.5%; Pf growth 96h: inconclusive; Cycloheximide cs: 4.9; Shiga toxin inh: 26.1

How did O=C1NC(c2ccc(Cl)cc2)Nc2ccccc21 (centres undefined) do in these assays?
Pf growth 48h: -17.4%; NS1 inh: -6.7%; Pf growth 96h: 0.0%; Cycloheximide cs: 1.5; Shiga toxin inh: 0.5

How did Cc1nccn1CC(=O)N/N=C/c1ccccc1O do in these assays?
Pf growth 48h: -7.0%; NS1 inh: 1.1%; Pf growth 96h: 37.2%; Cycloheximide cs: -0.9; Shiga toxin inh: 3.2

Results for C=CCNC(=O)c1sc(-c2ccccc2)nc1C ?
Pf growth 48h: 45.3%; NS1 inh: -0.9%; Pf growth 96h: 81.6%; Cycloheximide cs: 16.9*; Shiga toxin inh: 41.6*

Results for CN(C)CCNc1oc(-c2ccccc2F)nc1C#N ?
Pf growth 48h: 22.8%; NS1 inh: -6.4%; Pf growth 96h: inconclusive; Cycloheximide cs: -2.8; Shiga toxin inh: -3.8

How did Cn1c(/C=N/NC(=O)c2ccccc2)nc2ccccc21 do in these assays?
Pf growth 48h: inconclusive; NS1 inh: -15.0%; Pf growth 96h: inconclusive; Cycloheximide cs: 30.6*; Shiga toxin inh: 75.3*

How did CCC(C)Sc1nc(O)c(Cc2ccccc2)c(=O)[nH]1 (centres undefined) do in these assays?
NS1 inh: 3.9%; Pf growth 96h: 2.62µM*; Cycloheximide cs: -2.3; Shiga toxin inh: -1.2

How did CCOC(=O)Nc1nnc(-c2cccc(OC)c2)s1 do in these assays?
Pf growth 48h: -23.7%; NS1 inh: -16.5%; Cycloheximide cs: 14.9*; Shiga toxin inh: 23.3

Results for Cc1ccc(NC(=O)CCC(=O)c2cc(C)sc2C)nc1 ?
Pf growth 48h: inconclusive; Pf growth 96h: 7.9%

How did CCS(=O)(=O)N1CCN=C1SC(C)c1ccccc1 (centres undefined) do in these assays?
Pf growth 48h: -18.8%; NS1 inh: -10.2%; Pf growth 96h: -22.9%; Cycloheximide cs: -2.7; Shiga toxin inh: 3.7

How did Cc1cc(C)nc(NS(=O)(=O)c2ccc(NC(=O)CCCN3C(=O)c4ccccc4C3=O)cc2)n1 do in these assays?
Pf growth 48h: 9.1%; NS1 inh: 12.6%; Pf growth 96h: 0.0%; Cycloheximide cs: -1.4; Shiga toxin inh: 6.3

How did O=C(COC(=O)c1cccc(C(F)(F)F)c1)NCc1ccccc1 do in these assays?
Pf growth 48h: -7.6%; NS1 inh: -7.7%; Pf growth 96h: 15.4%; Cycloheximide cs: -1.6; Shiga toxin inh: 12.6

Results for CCc1ccc(OCC(=O)NNC(=O)c2cnccn2)c(Br)c1 ?
Pf growth 48h: 10.4µM*; NS1 inh: -48.0%; Pf growth 96h: inconclusive; Cycloheximide cs: 18.3*; Shiga toxin inh: 39.0*

What do the screens show for `COc1cc(/C=N/NC(=S)Nc2cccc(C(=O)O)c2)ccc1O`?
Pf growth 48h: 115.6%; NS1 inh: 1.5%; Pf growth 96h: 47.1%; Cycloheximide cs: 12.1*; Shiga toxin inh: 24.3

How did Cn1c(=O)c2c(ncn2CC(O)CNc2ccc(Br)cc2)n(C)c1=O (centres undefined) do in these assays?
Pf growth 48h: -20.1%; NS1 inh: 1.5%; Cycloheximide cs: -3.0; Shiga toxin inh: 16.3

Results for C=CCn1c(CCNC(=O)c2cccs2)nnc1SCC(=O)c1ccc(Br)cc1 ?
NS1 inh: -1.0%; Pf growth 96h: inconclusive; Cycloheximide cs: -2.2; Shiga toxin inh: -13.8

Results for CCCCSC(=O)Nc1ccccc1 ?
Pf growth 48h: 4.6%; NS1 inh: -9.1%; Pf growth 96h: 7.2%; Cycloheximide cs: 31.5*; Shiga toxin inh: 85.1*

Results for COc1ccc(CCNC(=O)CN2C(=O)NC(C)(c3ccc([N+](=O)[O-])cc3)C2=O)cc1 (centres undefined) ?
Pf growth 48h: inconclusive; NS1 inh: -3.0%; Pf growth 96h: 67.2%; Cycloheximide cs: 2.0; Shiga toxin inh: 19.6

What do the screens show for `CCCOC(=O)c1cccc(NC(=O)C(C)(C)C)c1`?
Pf growth 48h: 20.6%; NS1 inh: -46.9%; Pf growth 96h: 17.0%; Cycloheximide cs: 18.1*; Shiga toxin inh: 32.2*

What do the screens show for `COc1ccc(N2C(=O)c3ccccc3NC23CCCC3)cc1`?
Pf growth 48h: 194.7%; Pf growth 96h: 191.0%; Cycloheximide cs: 31.5*; Shiga toxin inh: 43.6*

High-throughput results from PubChem BioAssay.
